The entries come from a sample that favours hits as a whole.
Pin1 inhibitor: blocks the human prolyl isomerase Pin1; Q13526; Pin1 FP peptide displacement, HiFluor488, 10 min; Potency, µM (doses to about 115 µM), for the others: at the top dose activity, negative = inhibition, most hits filed as inhibitors; actives 0.009% (n = 390,000); AID 504891; active = well fitted inhibition curve with a large enough effect in the polarisation, with a control signal flat, not every such curve was filed as active; inconclusive = small, poorly fitted or top-dose-only effect, or effect the other way, or a change in a side signal; inactive = no such curve, though single readings can be large or run the other way; the % refers to the polarisation; note: potency is the fitted concentration of half-maximal effect; % is set by controls: 0 for no effect and ±100 for the full control effect
Target sequence (Q13526 whole entry, looked up): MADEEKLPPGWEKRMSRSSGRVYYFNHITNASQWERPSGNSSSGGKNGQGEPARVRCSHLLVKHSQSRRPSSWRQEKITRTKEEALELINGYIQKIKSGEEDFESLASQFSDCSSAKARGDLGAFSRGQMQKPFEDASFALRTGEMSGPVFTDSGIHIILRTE
PI5P4Ka inh: blocks human PI5P4K alpha kinase activity | max response, % | actives 1.2% (n = 330,000) | P48426 | PI5P4Kalpha enzyme, ADP-Glo luminescence, 60 min; hits give low values; active = max response of -50% or lower; inconclusive = between -30% and -50%; inactive = -30% or higher; note: value at the top dose of about 77 µM; % is set by controls: 0 for no effect and ±100 for the full control effect
Target sequence (P48426 whole entry, looked up): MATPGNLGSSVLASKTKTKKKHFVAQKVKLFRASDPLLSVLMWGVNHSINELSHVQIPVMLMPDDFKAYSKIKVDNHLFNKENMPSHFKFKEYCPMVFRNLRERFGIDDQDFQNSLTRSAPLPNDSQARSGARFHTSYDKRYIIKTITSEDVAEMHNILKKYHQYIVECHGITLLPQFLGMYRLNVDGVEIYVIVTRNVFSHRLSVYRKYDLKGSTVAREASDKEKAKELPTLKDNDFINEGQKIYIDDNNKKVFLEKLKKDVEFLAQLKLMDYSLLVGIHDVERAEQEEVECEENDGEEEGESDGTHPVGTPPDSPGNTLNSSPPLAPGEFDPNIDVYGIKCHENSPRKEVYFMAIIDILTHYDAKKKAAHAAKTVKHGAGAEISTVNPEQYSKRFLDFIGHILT
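Enzyme plus substrate dispensed, test compounds pinned in, then ATP (5 microM final) added. After 60 min at RT, ADP-Glo reagent 1 for 45 min and reagent 2 for 30 min preceded luminescence imaging.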
PI4K2A block: inhibitors of human PI4K2A | Q9BTU6 | purified PI4K2A, ADP-Glo luminescence, 1 h; hits give low values | activity change, negative = inhibition, % at 76.9 µM | actives 0.13% (n = 420,000) | AID 1346378; in the data active = activity change below about -50%; inconclusive = mostly about -30% to -49%;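 note: -100% = wells without enzyme as full effect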
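ADP-Glo luminescence measured ADP generated by PI4K2A enzyme (4 ug/mL before mixing) with 1.2 mM PI substrate (pre-mix) and 300 microM ATP (pre-mix). Tris pH7.5 buffer with MgCl2, Triton X-100; 1 h reaction at ambient temperature.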
Tb PGK inh: blocks T. brucei phosphoglycerate kinase; PGK/GAPDH coupled, Kinase-Glo luminescence, 60 min; Potency, µM (titrated, usually from 57.5 µM), for the others: at the top dose activity change, negative = inhibition, actives largely listed as inhibitors; actives 0.043% (n = 380,000); note: potency is the fitted concentration of half-maximal effect; % is set by controls: 0 for no effect and ±100 for the full control effect; nearly all actives have a fitted effect of over 60% in size
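Luminescent ATP detection (Kinase-Glo Plus) follows a 60-minute room-temperature incubation, with wells lacking PGK as controls. Buffer: 100 mM TEA (pH 7.6), 5 mM MgCl2, 0.01% Tween-20. Coupling enzyme GAPDH (100 nM final) supplies unstable 1,3-BPG in-well.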
Tb PFK inh-1: inhibitors of T. brucei phosphofructokinase | actives 0.17% (n = 330,000) | T. brucei PFK, ADP-Glo luminescence | Potency, µM (doses to about 57.5 µM), for the others: at the highest dose activity, negative = inhibition, hits mostly inhibitors | AID 485367;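 note: potency is the fitted concentration of half-maximal effect; 0% = uninhibited 1x PFK enzyme wells and -100% = no-enzyme wells; nearly all actives have a fitted effect of over 60% in size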
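In TEA buffer at pH 8.0 with 5 mM MgCl2, enzyme (1.25 nM) converted F6P (0.5 mM) and ATP (0.1 mM) for 45 min at room temperature. ADP product was read by luciferase luminescence.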
Tb PFK KinaseGlo: inhibits T. brucei PFK measured by ATP depletion. Tb PFK enzyme, ATP depletion, Kinase-Glo Plus luminescence. actives 47% (n = 1,100). Potency, µM (doses to about 57.5 µM), without a hit: at the highest dose inhibition. shares compounds with Tb PFK inh-1. AID 504636; calls by dose curve; note: potency is the fitted concentration of half-maximal effect; nearly all actives have a fitted effect of over 60% in size
Tb PFK inh-2: validation of T. brucei phosphofructokinase inhibitors. shares compounds with Tb PFK inh-1. AID 504637. Potency, µM (titrated, usually from 57.5 µM), for the others: at the highest dose activity change, negative = inhibition, most hits filed as inhibitors. purified T. brucei PFK, ADP-Glo luminescence, 45 min. actives 41% (n = 1,100);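 note: potency is the fitted concentration of half-maximal effect; plate controls were full PFK enzyme control for no effect and no enzyme control for full effect; nearly all actives have a fitted effect of over 60% in size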
Starred values were filed as active, the others as inactive; i = inactive; ? = inconclusive; · = no result given. Unless noted, calls come from the whole dose curve; as a rule, active = well fitted curve in the direction sought with a large enough effect; inconclusive = small, poorly fitted or top-dose-only effect, or another doubt; inactive = no such curve, though single readings can be large; an effect the other way counts as inactive or inconclusive.

SMILES | Pin1 inhibitor | PI5P4Ka inh | PI4K2A block | Tb PGK inh | Tb PFK inh-1 | Tb PFK KinaseGlo | Tb PFK inh-2
CC(=O)C1CCOC1=O (stereo unspecified) | · | · | 3 | · | · | · | ·
CS(=O)(=O)N1Cc2ccccc2CC1C(=O)OCC(=O)Nc1ccc2ccccc2c1 (stereo unspecified) | 15% | · | -15 | -4% | ? | ? | -23%
CCc1cccc(C)c1NC(=O)COC(=O)CNS(=O)(=O)/C=C/c1ccccc1 | -4% | -1 | -3 | -5% | ? | ? | 27µM*
C/C=C\C=C/C(=O)Nc1cccc(C2=NOC3(C2)C[C@@H](C(N)=O)N(C(=O)/C=C/C=C\C)C3)c1 (stereo partly specified) | -11% | -94* | ? | ? | 5.4µM* | ? | ?
COc1cc(/C=C2\C(=O)NC(=O)N(c3ccccc3)C2=O)cc(OC)c1O | ? | · | -20 | 1% | 2% | · | ·
C=CCN1C(=O)/C(=C2/Sc3ccccc3N2CCCS(=O)(=O)O)SC1=S | ? | ? | -6 | -19% | ? | -29% | ?
Cn1cc(C(=O)OCC(=O)N2CCCCC2)c2ccccc21 | 3% | -3 | -1 | -6% | 4% | · | ·
Cc1ccc(S(=O)(=O)N(CC(=O)NCCSc2ccc(Cl)cc2)c2ccccc2C)cc1 | 66% | · | 13 | -6% | · | · | ·
O=c1c2ccccc2sn1-c1ccc(F)cc1 | 5% | -89* | -14 | -3% | 3.4µM* | 16% | ?
Cc1ccc(CNC(=O)CCCn2c(=O)c3sccc3n(CC(=O)Nc3c(C)cccc3C)c2=O)cc1 | 11% | · | -26 | -7% | · | · | ·
Cc1cc(C)cc(NC(=S)Nc2ccc(Cl)c(Cl)c2)c1 | -2% | 5 | 2 | -10% | 9.5µM* | 24µM* | ?
O=C(N/N=C/c1sc2ccccc2c1O)c1cccc2ccccc12 | ? | -16 | 7 | i | ? | -25% | ?
CC(C)(C)OC(=O)N(CCc1ccccc1)Cc1ccc(OCc2cccc(NC(=O)c3ccccc3)c2)cc1 | ? | 3 | 1 | 1% | · | · | ·
COc1ccc(N2CCN(Cc3nc(-c4ccccc4)no3)CC2)cc1 | 0% | 4 | 5 | -7% | 24µM* | 4% | 3%
Cc1ccc(S(=O)(=O)CCC(=O)c2cccc([N+](=O)[O-])c2)cc1 | -3% | ? | 31 | -2% | 13µM* | 21µM* | ?
Fc1cccc(-c2csc(-c3ccno3)n2)c1 | -1% | 1 | -3 | i | ? | ? | ?
CN(C)c1cc(Cl)c2nonc2c1N | -12% | -10 | -57* | -5% | ? | 21µM* | ?
COc1cc([C@@H]2c3cc4c(cc3[C@@H](O)C3COC(=O)C32)OCO4)cc(OC)c1O (stereo partly specified) | 47% | · | · | · | · | · | ·
Cc1ccc(O)c(C)c1 | -1% | -1 | 3 | i | 2% | · | ·
Cc1ccn(-c2cc(O)c(-n3ccc(C)n3)cc2O)n1 | 0% | -4 | -1 | 5% | ? | -14% | ?
COc1ccc(OCC(=O)N2CCN(CCc3ccccn3)CC2)cc1 | 0% | · | 0 | 0% | · | · | ·
COc1cc(/C=C(\C#N)C(=O)NCC2CCCO2)ccc1OC(=O)c1ccco1 (stereo unspecified) | 2% | -7 | 27 | i | ? | -30% | ?
ON=C1c2ccccc2-c2ccccc21 | -6% | 178 | 5 | i | ? | 7% | 6%
O=C(CSc1ccccn1)N1CCN(c2cccc(Cl)c2)CC1 | 2% | -9 | 0 | 11% | ? | ? | ?
COc1ccc(-n2c(=O)[nH]c3ccccc3c2=O)cc1 | -7% | 0 | 4 | 0% | -1% | · | ·
CN(c1ccccc1)c1ccc(/C=C/[N+](=O)[O-])cc1 | 50% | -14 | 27 | -2% | ? | 17µM* | 24µM*
Cc1ccc(-n2c(/C=C/c3ccccc3)nc3ccccc3c2=O)cc1C | 1% | · | -3 | -6% | · | · | ·
O=C(COc1ccccc1F)N1CCN(Cc2cc(=O)n3nc(-c4ccccc4Cl)sc3n2)CC1 | 6% | · | 0 | 0% | · | · | ·
